Where “and” joins values, the source holds several entries; their conditions need not be identical. Equal entries are not always repeated. Results filed as inconclusive are left out. The source holds several records for some structures; these can differ, active in one and inactive in another. Calls of active or inactive are those of the source. Unless noted, calls follow the shape of the dose curve; as a rule, active = well fitted curve in the direction sought with a large enough effect in the repeat runs; inconclusive = weak or mixed curves; inactive = no such curve, though single readings can be large; an effect the other way counts as inactive or inconclusive.

Six molecules from PubChem BioAssay (Tox21) can be followed below.

Assay [1] has as its target Thyrotropin receptor (Homo sapiens) (UniProt P16473). As to the kind of experiment: qHTS assay to identify small molecule agonists of the thyroid stimulating hormone receptor (TSHR) signaling pathway (AID 1224843; calls by dose curve; also: nearly all actives have a fitted effect of over 45% in size; also: potency is read from the fitted curve at half-maximal effect). In short, it runs like this:
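A cell-based cAMP HTRF format was run in TSHR-transfected HEK293 cells, 800 per well. Treatment: 30 min, room temperature. Detection: 1 h with labelled cAMP and anti-cAMP cryptate. Concentration-response over 15 points, three replicates.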
(qHTS replaces the single test concentration by a dilution series.)

A short description of assay [2]: qHTS assay to identify small molecule agonists of the hypoxia (HIF-1) signaling pathway - cell viability counter screen (AID 1224844; calls by dose curve; also: nearly all actives have a fitted effect of over 50% in size; also: potency is read from the fitted curve at half-maximal effect). In short, it runs like this:
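CellTiter-Glo luminescence read-out, 30 min RT, taken in the same wells as the beta-lactamase HRE reporter assay; HRE-bla ME-180 cells, 0.5% dialyzed FBS, 17 hr compound treatment at 37C, 5% CO2.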

Assay [3] can be described thus: qHTS assay to identify small molecule agonists of H2AX (AID 1224845; active = well fitted activation curve with a large enough effect in the signal ratio in the repeat runs, not every such curve was filed as active; the % refers to the signal ratio). A digest of the protocol: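 Phospho-H2AX Ser139 measured by HTRF (ex 320 nm; em 665 and 620 nm) after 24 hr antibody incubation. Compounds, 15 concentrations, 0.76% DMSO, were applied to CHO-K1 cells for 3hr at 37C before lysis.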
Assay [4] in a line: qHTS assay to identify small molecule agonists of H2AX - cell viability counter screen (AID 1224847; calls by dose curve; also: nearly all actives have a fitted effect of over 30% in size; also: potency is read from the fitted curve at half-maximal effect). A digest of the protocol:
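Read-out: CellTiter-Glo luminescence, 30 min RT. Cells: wild-type CHO-K1, 1000/well, 10% FBS, plated overnight at 37C. Treatment: 15 concentrations, 3 hr, 37C, 0.76% DMSO.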

A short description of assay [5]: qHTS assay to identify small molecule agonists of the estrogen related receptor (ERR) signaling pathway from Tox21 library (AID 1224849; calls by dose curve; also: nearly all actives have a fitted effect of over 15% in size). The following applies: ERR reporter cell line, ONE-Glo luciferase, 18 h. In short, it runs like this:
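Luminescence readout (ONE-Glo, 30 min RT) after 18 h compound exposure at 37 C of NTP-supplied ERR reporter cells; cells were plated 6 h before compound addition by pin tool.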

Assay [6] in a line: qHTS RealTime-Glo MT Cell Viability Assay in HepG2 cells - 24 hour (AID 1224867). Also: nearly all actives have a fitted effect of over 50% in size. Also: potency is read from the fitted curve at half-maximal effect. A digest of the protocol:
(§1)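 Cell number in HepG2 cultures estimated from NanoLuc luminescence generated by metabolic reduction of a prosubstrate by living cells. The homogeneous, nonlytic format allowed repeated reads at 0, 8, 16, 24, 32 and 40 h of compound exposure.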

Assay [7] in a line: qHTS RealTime-Glo MT Cell Viability Assay in HEK293 cells - 32 hour (AID 1224868). Also: nearly all actives have a fitted effect of over 50% in size. Also: potency is read from the fitted curve at half-maximal effect. A digest of the protocol: (§2)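 Homogeneous bioluminescent viability format in HEK293 cells (600 cells/well). Following 5 h at 37 C/5% CO2, 23 nL compound was pintooled; the signal was measured repeatedly during 40 h incubation.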
A short description of assay [8]: A CellTox Green Cytotoxicity Assay to monitor cytotoxicity in HEK293 cells - 0 hour (AID 1224869). Also: nearly all actives have a fitted effect of over 50% in size. A digest of the protocol:
(§3)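 Read-out: fluorescence of a cell-impermeant cyanine dye staining DNA of dead cells, proportional to cytotoxicity. HEK293, 600 cells/well with reagent, compound (23 nL DMSO) added after 5 h; reads at 0, 8, 16, 24, 32, 40 h.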

The nature of assay [9]: qHTS RealTime-Glo MT Cell Viability Assay in HepG2 cells - 40 hour (AID 1224870). Also: nearly all actives have a fitted effect of over 50% in size. Also: potency is read from the fitted curve at half-maximal effect. In short, it runs like this: (§4)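 Real-time viability: cells seeded at 600 per well together with NanoLuc and cell-permeant prosubstrate, compounds added after 5 h incubation. Luminescence tracked at 0, 8, 16, 24, 32 and 40 h of exposure.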
The nature of assay [10]: A CellTox Green Cytotoxicity Assay to monitor cytotoxicity in HEK293 cells - 40 hour (AID 1224871). Also: nearly all actives have a fitted effect of over 45% in size. Also: potency is read from the fitted curve at half-maximal effect. In short, it runs like this:
as §3

The nature of assay [11]: qHTS RealTime-Glo MT Cell Viability Assay in HEK293 cells - 16 hour (AID 1224872). Also: nearly all actives have a fitted effect of over 50% in size. Also: potency is read from the fitted curve at half-maximal effect. In short, it runs like this: as §2
Assay [12] in a line: qHTS RealTime-Glo MT Cell Viability Assay in HepG2 cells - 8 hour (AID 1224873). Also: nearly all actives have a fitted effect of over 55% in size. Also: potency is read from the fitted curve at half-maximal effect. A digest of the protocol: as §4
A short description of assay [13]: qHTS RealTime-Glo MT Cell Viability Assay in HEK293 cells - 40 hour (AID 1224874). Also: nearly all actives have a fitted effect of over 50% in size. Also: potency is read from the fitted curve at half-maximal effect. The following applies: RealTime-Glo luminescence; max response: stronger effect = lower value. A digest of the protocol:
(§5)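 Luminescence readout at each listed time point; HEK293, 600 cells/well, RealTime-Glo MT reagent added with cells; compounds pinned (23 nL in DMSO) after 5 h at 37 C; continuous culture at 37 C.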

Assay [14] is described as follows: A CellTox Green Cytotoxicity Assay to monitor cytotoxicity in HEK293 cells - 24 hour (AID 1224875). Also: nearly all actives have a fitted effect of over 45% in size. Also: potency is read from the fitted curve at half-maximal effect. A digest of the protocol:
as §3

Assay [15] is described as follows: A CellTox Green Cytotoxicity Assay to monitor cytotoxicity in HepG2 cells - 16 hour (AID 1224876). Also: nearly all actives have a fitted effect of over 45% in size. Also: potency is read from the fitted curve at half-maximal effect. In short, it runs like this: (§6)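 HepG2, 600 cells/well premixed w/ CellTox Green; 5 h settle, 37 C/5% CO2; pintool cpd add (DMSO); 37 C, 40 h; fluorescence read at 0, 8, 16, 24, 32, 40 h.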
Assay [16] is described as follows: A CellTox Green Cytotoxicity Assay to monitor cytotoxicity in HepG2 cells - 24 hour (AID 1224878). Also: nearly all actives have a fitted effect of over 45% in size. Also: potency is read from the fitted curve at half-maximal effect. In short, it runs like this:
as §6

Assay [17] in a line: A CellTox Green Cytotoxicity Assay to monitor cytotoxicity in HepG2 cells - 40 hour (AID 1224879). Also: nearly all actives have a fitted effect of over 40% in size. Also: potency is read from the fitted curve at half-maximal effect. In short, it runs like this:
as §6

A short description of assay [18]: qHTS RealTime-Glo MT Cell Viability Assay in HEK293 cells - 0 hour (AID 1224880). In short, it runs like this: as §5
A short description of assay [19]: qHTS RealTime-Glo MT Cell Viability Assay in HepG2 cells - 32 hour (AID 1224877). Also: nearly all actives have a fitted effect of over 55% in size. A digest of the protocol: as §1
A short description of assay [20]: qHTS assay to identify small molecule agonists of the hypoxia (HIF-1) signaling pathway (AID 1224846; active = well fitted activation curve with a large enough effect in the signal ratio in the repeat runs, not every such curve was filed as active; the % refers to the signal ratio). In short, it runs like this:
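Beta-lactamase FRET read-out (CCF4-AM substrate) from ME-180 cells carrying an HRE-driven bla reporter, after 17 hrs compound exposure at 37C/5% CO2. Cells were seeded at 2,000 per well in 0.5% dialyzed FBS medium and preincubated 5 hrs.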
% is scaled to controls: 0 for no effect and ±100 for the full control effect.

Thyrotropin receptor (Homo sapiens), sequence (P16473 whole entry, looked up): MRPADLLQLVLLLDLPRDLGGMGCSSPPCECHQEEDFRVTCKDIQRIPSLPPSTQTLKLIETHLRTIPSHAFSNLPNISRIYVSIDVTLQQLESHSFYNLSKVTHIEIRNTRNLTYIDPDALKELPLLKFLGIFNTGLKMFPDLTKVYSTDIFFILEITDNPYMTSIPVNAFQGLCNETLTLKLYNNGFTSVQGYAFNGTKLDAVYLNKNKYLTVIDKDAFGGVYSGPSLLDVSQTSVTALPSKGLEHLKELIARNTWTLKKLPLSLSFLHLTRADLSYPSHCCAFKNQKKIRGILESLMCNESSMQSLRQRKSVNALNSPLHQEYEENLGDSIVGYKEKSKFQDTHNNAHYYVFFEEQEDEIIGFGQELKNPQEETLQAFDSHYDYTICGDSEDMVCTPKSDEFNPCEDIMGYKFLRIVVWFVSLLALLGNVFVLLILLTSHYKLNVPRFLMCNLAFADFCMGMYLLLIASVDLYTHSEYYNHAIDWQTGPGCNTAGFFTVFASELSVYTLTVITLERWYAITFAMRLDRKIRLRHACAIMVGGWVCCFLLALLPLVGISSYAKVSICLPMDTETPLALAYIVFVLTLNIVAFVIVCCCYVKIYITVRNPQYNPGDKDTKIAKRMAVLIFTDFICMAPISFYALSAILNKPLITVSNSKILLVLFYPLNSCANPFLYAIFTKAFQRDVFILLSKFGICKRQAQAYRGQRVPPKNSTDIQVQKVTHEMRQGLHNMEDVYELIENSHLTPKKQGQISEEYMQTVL

Turning to `CN(C)CCOC(C)(c1ccccc1)c1ccccn1` (centres undefined), the Potency result in assay [1], in assay [2], in assay [3], in [4], in [6] and in assay [7] was “inactive” each time. Moreover, the Potency entry in assay [8], in [9], in assay [10], in assay [11], in [12] and in assay [14] was “inactive” each time. In addition, the Potency result in assay [15], in assay [16], in assay [17] and in assay [18] was “inactive” throughout. For the same molecule, the activity change, positive = activation in assay [5] (at 42.5 µM (top of the series)) was 0.337% (inactive); in assay [5] (at 92.4 µM (top of the series)), 3.01% (inactive) and -2.07% (inactive). Moreover, in assay [13], the max response is 2.62% (inactive) and -0.138% (inactive) and 6.89% (inactive).

As to `O=C1c2c(O)cccc2Cc2cccc(O)c21`, the Potency result in assay [1], in assay [2], in assay [3], in [4], in assay [6] and in [7] was “inactive” throughout. The Potency result in [8], in assay [9], in [11], in assay [12], in [14] and in assay [15] was “inactive” in each case. Further, the Potency result in assay [19], in [16], in assay [17] and in [18] was “inactive” each time. Further, the max response in assay [13] was -2.74% (inactive) and 0.603% (inactive) and 0.249% (inactive).

In the case of `CC(C)C(=O)Nc1ccc([N+](=O)[O-])c(C(F)(F)F)c1`, the Potency result in [1], in assay [2], in assay [3], in [6], in assay [8] and in [9] was “inactive” each time. For the same molecule, the Potency entry in assay [12], in assay [14], in assay [15], in [16], in [17] and in assay [18] was “inactive” each time. The Potency in [4] is 104 µM (active) and inactive; in [7], 12.6 µM (active) and 19.5 µM (active) and 9.52 µM (active); in assay [11], 20 µM (active) and 19.5 µM (active) and 10.7 µM (active); in assay [13], 11.3 µM (active) and 21.9 µM (active) and 9.52 µM (active). The activity change, positive = activation in assay [5] (at 42.5 µM (top of the series)) is -30.7% (inactive); in assay [5] (at 92.4 µM (top of the series)) it was -65.7% (inactive) and -58.2% (inactive).

Take `O=CC(=O)c1ccccc1`: in assay [1], the Potency was 27.3 µM (active). Also, the Potency entry in assay [2], in assay [6], in assay [7], in [8], in assay [9] and in assay [11] was “inactive” in each case. For the same molecule, the Potency result in assay [12], in [14], in assay [15], in assay [16], in [17] and in [18] was “inactive” each time. Moreover, the result in [20] was inactive. Also, the activity change, positive = activation in [5] (at 92.4 µM (top of the series)) is -0.129% (inactive). In addition, the max response in assay [13] is 13% (inactive).

In the case of `O=C1NS(=O)(=O)c2ccccc21`, the Potency entry in [1], in assay [2], in assay [3], in assay [4], in assay [6] and in assay [7] was “inactive” each time. Besides, the Potency entry in assay [8], in [9], in [11], in assay [12], in assay [14] and in [15] was “inactive” throughout. Moreover, the Potency entry in [16], in assay [17] and in [18] was “inactive” in each case. The outcome in assay [20] was inactive. Besides, in [13], the max response was 5.75% (inactive) [middle of 5 runs].

For the molecule `CCCCCCCCCCCC[N+](C)(C)Cc1ccccc1`, the Potency in assay [1] was 30 µM (active) and 37.4 µM (active); in [2] it was 53.9 µM (active); in assay [4] it was 98.8 µM (active) and 110 µM (active) and 49.2 µM (active); in assay [6], 12.1 µM (active) and 21.2 µM (active) and 8.49 µM (active); in [7], 3.4 µM (active) and 2.99 µM (active) and 2.13 µM (active); in assay [9], 8.54 µM (active) and 16.8 µM (active) and 6.74 µM (active). Also, the Potency in [10] was 42.8 µM (active) and 47.4 µM (active) and 23.9 µM (active); in assay [11] it was 24.1 µM (active) and 23.8 µM (active) and 8.49 µM (active); in [12] it was 48 µM (active) and 53.2 µM (active) and 26.8 µM (active); in assay [13], 1.91 µM (active) and 2.12 µM (active) and 1.9 µM (active); in assay [14], 42.8 µM (active) and 47.4 µM (active) and 23.9 µM (active); in assay [15], 21.5 µM (active) and 26.7 µM (active) and 19 µM (active). Besides, the Potency in [16] was 19.1 µM (active) and 23.8 µM (active) and 10.7 µM (active); in assay [17], 13.5 µM (active) and 18.9 µM (active) and 8.49 µM (active). Moreover, the Potency result in assay [3], in assay [8] and in assay [18] was “inactive” each time.
